Laboratory results from the supplement of paper PMC3842684.

test system: P. falciparum NF54-pfs16-GFP early (I-III) stage gametocytes; test: relative % inhibition of viable gametocyte number; higher = more gametocytocidal; conditions: 0.5 µM; stage: early (I-III) gametocyte; incubation 72 h
In short: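 Viable gametocytes were counted by confocal imaging as elongated GFP objects carrying MitoTracker Red signal above a cut-off, after 72 h of compound exposure (5 or 0.5 µM) at 37°C in 5% CO2 and 5% O2 and overnight staining. The NF54 pfs16-GFP gametocytes had been magnet-isolated at early (I/IIa, day 2) or late (day 8) stage and plated at 10% parasitaemia, 0.1% haematocrit in 384-well poly-D-lysine imaging plates. Relative inhibition was normalised to vehicle and positive-control wells within each plate.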

Structure (SMILES) | relative % inhibition [%]
COc1cc(OC)c(N(C)C(=O)c2cc3c(s2)-c2ccccc2S(=O)(=O)C3)cc1Cl | 52.2
O=C(NCC1Cc2cccc(-c3ccncc3)c2O1)c1csc2c1CCCC2 (configuration not stated) | -5.92
COCCN(C(=O)Cc1cccs1)C(C(=O)NCc1ccc(OC)cc1)c1ccc(C(C)C)cc1 (configuration not stated) | 25.1
COc1ccc(CNC(=O)c2cc3c(=O)n4ccccc4nc3n(CCc3ccccc3)c2=N)cc1 | 2.74
c1ccc(Cn2c(N=Nc3c(Nc4ccccc4)ccc4ccccc34)nc3ccccc32)cc1 | 62.1
Cc1c(C)n(CC(O)CNC2CCCCC2C)c2ccccc12 (configuration not stated) | 41.6
CCN(CC)c1ccc(NC(=O)c2cccs2)cc1 | -1.58
COc1ccc(C(=O)C2CC2c2ccc(Cl)cc2)cc1 (configuration not stated) | 8.75
COc1ccc(C(=O)Nc2nonc2-c2ccc(OC)c(OC)c2)cc1Cl | 33.4
O=C(Nc1ccc(-c2nc3cc4ccccc4cc3[nH]2)cc1)c1cccc(Br)c1 | 23.2
COc1ccc(C(=O)C(CCC(CNC(C)(C)C)C(=O)c2ccc(OC)cc2)CNC(C)(C)C)cc1 (configuration not stated) | 62.7
O=C(NCc1ccco1)C1CCN(S(=O)(=O)c2ccc(Cl)cc2)CC1 | 7.81
CCOc1ccc(-c2nc(NC(=O)c3cccc(S(C)(=O)=O)c3)sc2C)cc1 | 17.8
Cc1ccc(C(=O)c2oc3ccc4c(C)cc(=O)oc4c3c2C)cc1 | 8.47
O=C(NC(c1ccccc1)c1ccc2cccnc2c1O)c1ccccc1 (configuration not stated) | 31.4
CCOC(=O)c1cn(CC)c2cc(N(C)CCc3ccc(OC)c(OC)c3)c(F)cc2c1=O | 38.6
CCN(CC)CCNc1ncnc2c1[nH]c1ccc(Cl)cc12 | 14.5
